In all, about 53,000 sequences went through this assay and about 3,700 (7%) were called active.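 Rule for the calls: active = gene knockdowns whose robust z-score for IL-1 alpha signal is at least 2 or at most -2, so actives lie on both sides; inactive = the rest.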 Shown is part of a subset that was picked to be rich in actives.
Test: Components of the Cytosolic LPS Sensing Pathway: Gene Identification via Genome-wide siRNA Screen;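 note: robust z of the log signal after scaling to non-targeting control siRNA wells of the plate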
Conditions: RAW264.7 macrophages, IL-1a HTRF, actives lie on both sides, screened at 100 nM (by protocol), cells primed 5 h with Pam3CSK4 first
How it was run: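 RAW264.7; siRNA 100 nM final, RNAiMAX, 48h 37 degrees C; Pam3CSK4 5 h; LipidA + TransIT-TKO 24 h; IL-1a HTRF; CellTiter-Glo viability; robust z vs negative-control median.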
With GGAAUUCAUGAACUACUAUTT against Capsl the z-score was -2.07 (active).
In the case of CCGGGACAUAGAGGAAAUUTT against Cabp1, the z-score is reported as -0.113 (inactive).
In the case of GGCGGAUACUUGAUCGAAATT against Exoc3, the z-score is reported as 2.41 (active).
With GGAACAGUUCAAGUGAAGCTT against Sertad2 the z-score was -0.0174 (inactive).
For GGCUGUUCGUGCAAGCCUATT against Bahcc1, the z-score was 0.544 (inactive).
For GCGGGAGCUUAGCUUUUAUTT against G6pc3, the z-score was 3.33 (active).
With GGACACUCAAUGAAAUCUATT against Foxp3 the z-score was 1.21 (inactive).
With CCUGUAUACUAUCACUUGUTT against Casp8 the z-score was 0.103 (inactive).
For GGCUGGUGCUGAAUAUCUUTT against Bnip5, the z-score was 0.507 (inactive).
In the case of GGAUGAUUGAGAUAGCGAATT against Polr1e, the z-score is reported as 0.608 (inactive).
For CCUUUCAGACCAGUUCAUUTT against Ppp1r17, the z-score was 0.193 (inactive).
For GGCAUCUUUCACAGUUUUGTT against Hspa12b, the z-score was 2.13 (active).
In the case of UUGUGACCAAUUUCUGAAUTT against Pgbd1, the z-score is reported as -0.594 (inactive).
With GCCCAUUCUAAACAAAUAATT against Ptcd1 the z-score was -0.825 (inactive).
In the case of GGAGUUUGAACAAGAAAUATT against Prss12, the z-score is reported as 1.11 (inactive).
In the case of GGCUCGAUUACUGAGUACATT against Bnip2, the z-score is reported as 0.884 (inactive).
In the case of GGAAGAGAAACGACAAAAUTT against Olfr293, the z-score is reported as 1.46 (inactive).
With CGAUGUGGACGAGAAGCUATT against Asap2 the z-score was -0.702 (inactive).
With CGCAGCAGUUGUGGUCAAUTT against Nnat the z-score was -1.23 (inactive).
In the case of GGCACACACAUCAAAAGGATT against A530021J07Rik, the z-score is reported as -2.63 (active).
For GGAGGACUAGGAGUGAUUGTT against Fggy, the z-score was -0.363 (inactive).
For GGAUGUCUCCAUGAAGGAATT against Ccnb2, the z-score was -1.12 (inactive).
In the case of GGAAAGCAAUGCAUUACAATT against Zbtb6, the z-score is reported as 0.149 (inactive).
For GGACUGUACUAUGGCUCUCTT against Nt5m, the z-score was 0.135 (inactive).
For GACGCAGAUGGUAUUUUUUTT against Orm2, the z-score was 1.24 (inactive).
With GGAUGAAUAUGGUGUUUCUTT against Rnf138 the z-score was -2.23 (active).
In the case of GCUGGUGUGUAACAUCAAUTT against Fut8, the z-score is reported as 0.246 (inactive).
For CCUUAUAAGAAAGAUAGACTT against Nhlrc2, the z-score was -0.591 (inactive).
In the case of GGCAAAAUAAAGCUUAAGGTT against Robo3, the z-score is reported as -0.517 (inactive).
With GCAGAUGCGCUUGGAACUUTT against Pde4b the z-score was 0.0658 (inactive).
With GCUCUUUGGUCGAGAACCATT against Mup5 the z-score was -2.42 (active).
In the case of GGAGUGAAAUUUACUGGGUTT against Hdgfl3, the z-score is reported as 1.28 (inactive).
In the case of GGACAUUAUUUCUAUAUGGTT against Eif4e2, the z-score is reported as -1.2 (inactive).
With GCUGAUCCACGACUACUUGTT against Rab10os the z-score was 1.24 (inactive).
For GGGCUACUCAAAGAAGAUATT against Galnt5, the z-score was -0.357 (inactive).
In the case of AUAACCUAACUCACAACAATT against Olfr304, the z-score is reported as -1.06 (inactive).
In the case of CCAUACAUCCGAGAGUUUGTT against Snrnp70, the z-score is reported as 2.37 (active).
For AAGGACGAUCCUGAUUUCATT against Gm5431, the z-score was 0.828 (inactive).
For GCAGUUGAGACAAUAUGUCTT against Trim31, the z-score was -1.8 (inactive).
With GCGUAUUACACCCUUGGAATT against Terf1 the z-score was -0.462 (inactive).
For GCCGAUUGUCCUAUCUCCATT against Spg7, the z-score was 1.63 (inactive).
For GGUCAUUUCAAGUGCUAAGTT against Adgra1, the z-score was 2.76 (active).
For GGCUCAGAUACUCUUAUAATT against Aknad1, the z-score was -3.24 (active).
For GGAGAAUAAAACUUCCAGATT against Urod, the z-score was -0.436 (inactive).
With GAUUAGCAUCCAUGAACACTT against Tcl1b2 the z-score was 2.16 (active).
For “GGAAAUGCCAUUUGAUUUGTT against Rfpl4”, the z-score was 0.599 (inactive).
For GGAAGGAUUCUGGAAACAGTT against 2210409E12Rik, the z-score was -2.1 (active).
For GCCCGUGUGUAAGUGCAAATT against Wfikkn2, the z-score was 2.25 (active).
With GGAUGAACUCAUGAGAGCCTT against Cyb5r4 the z-score was -0.323 (inactive).
For GGCUGGUUACCUGCAUAAGTT against Sh3bp2, the z-score was 0.225 (inactive).
With GCAGGUCUUACCAGAUCGATT against Thap3 the z-score was -0.765 (inactive).
In the case of GGUGAUGGUCCAGAUUAACTT against Plpbp, the z-score is reported as -0.0895 (inactive).
With GCAUUAGUCAUUGUUAACGTT against Hsd17b4 the z-score was 0.653 (inactive).
In the case of GGAGAAGUACAACGCAGCGTT against Wnt7b, the z-score is reported as -0.273 (inactive).
For GGAGAUGAUCGACGAAGUATT against Tnnc1, the z-score was 0.914 (inactive).
With GGAAAUAUAUCUGAAAGGGTT against Sphkap the z-score was 0.514 (inactive).
For GCUCCUAUGGCAACAUCGUTT against Olfr303, the z-score was 2.11 (active).
With “GGCUUUGAAACAUAAGAACTT against Zfp472” the z-score was -0.553 (inactive).
With GGUCAAACUUCAAUAGACATT against Zkscan6 the z-score was 2.01 (active).
For GGGUGCACUGGCUAAUAUATT against H2-Ea, the z-score was 1.13 (inactive).
With GCUCAGAGAUUAUGGCAUCTT against Snrnp25 the z-score was 0.687 (inactive).
In the case of GGGUCAGAUUUUCAAUGUCTT against Bmpr1b, the z-score is reported as 0.8 (inactive).
In the case of CCAUCCAUAUGAACUAUGATT against Slc30a4, the z-score is reported as -1.5 (inactive).
With GGCUGAUCUCUUUUGCCAGTT against Reg2 the z-score was 0.00409 (inactive).
For CCUGUUUAGCAUCUGGGAGTT against Gpr1, the z-score was 6.24 (active).
With GGUUGUUUGACCAACAGCUTT against Inpp5d the z-score was -1.51 (inactive).
With GCCAAUUUUGAACCACUACTT against Itga8 the z-score was -0.56 (inactive).
With CCAUCUGUAACGGAUCUGATT against Prorsd1 the z-score was 0.893 (inactive).
In the case of GGGACAAAAUUAUUCCUCCTT against Med14, the z-score is reported as -0.977 (inactive).

Reference: PubChem BioAssay AID1508600 (Functional Genomics Laboratory (NCATS/FGL), 2020)
